Experimental data published in PubChem BioAssay (NCATS).
Records with an inconclusive call do not appear. A number with no mark means an inactive call. Calls come from the whole dose curve; as a rule, active = well fitted curve in either direction with a large enough effect (not every such curve was filed as active); inconclusive = small, poorly fitted or top-dose-only effect, or another doubt; inactive = flat fitted curve, though single readings scatter.

Assay: AP1 Signaling Pathway (AID 357)
Conditions: ME-180 AP-1-bla reporter, EGF-induced, beta-lactamase ratio, 5 h; at 17.2 µM (top of the series) unless noted
Procedure, shortened: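 ME-180 cells with beta-lactamase reporter under AP-1 response element, stimulated with EC50 EGF; compounds tested in titration series, 5 h at 37 °C. CCF4 substrate added 2.5 h at room temperature; 460/530 nm emission ratio gave %activity and AC50.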
% is set by controls: 0 for no effect and ±100 for the full control effect.

| Structure (SMILES) | activity change, negative = inhibition [%] |
| --- | --- |
| Cc1c(Cl)c(C(F)(F)F)nn1CC(=O)N1CCSCC1 | 9.46 |
| CCOC(=O)c1c(C)[nH]c(/C(C)=N/O)c1C | -4.81 |
| O=c1c(C=NCCCn2ccnc2)c(-c2ccccc2)[nH]n1-c1nc2ccccc2s1 | -0.182 |
| O=C(C1=C(O)C(=O)N(CCN2CCOCC2)C1c1cccnc1)c1cc2ccccc2o1 (stereo not given) | 8.94 |
| CCCc1cc(=O)oc2c(C)c(O)c(CN3CCCCC3)cc12 | 6.18 |
| CCOC(=O)CC(=O)CSc1nc(N)c(C#N)c(-c2ccc(F)cc2)c1C#N | -26.2 |
| COC(=O)CSc1ncnc2c1sc1nc(-c3ccco3)c3c(c12)CC(C)(C)OC3 | -2.46 |
| Cc1cccn2c(=O)c3cc(C#N)c(=N)n(Cc4ccncc4)c3nc12 | 6.9 |
| CCC(NC(=O)Nn1cnnc1)(C(F)(F)F)C(F)(F)F | 21.2 |
| CCN(CC)CCN1C(=O)C(=O)/C(=C(/O)c2c(C)[nH]c(C(=O)OC)c2C)C1c1cccc(OC)c1 (stereo not given) | 1.88 |
| Cc1nc(SCC(=O)Nc2ccc3c(c2)OCO3)c(C#N)c2c1CCCC2 | -14.5 |
| COC(=O)C(NC(C)=O)(Nc1ccccc1)C(=O)OC | 2.11 |
| O=c1c(F)cn(C2CCCO2)c(=O)n1Cc1ccccc1Cl (stereo not given) | 0.0939 |
| CCCCOc1ccc(CN(C)c2ncnc(N)n2)cc1 | -9.35 |
| CN1C(=O)c2c(sc3c2CCCC3)NC1c1ccccc1O (stereo not given) | -12.2 |
| COC(=O)C(NC(=O)c1ccco1)(Nc1ccc(Br)cn1)C(F)(F)F (stereo not given) | -10.6 |
| CCCc1nnc(NC(=O)Nc2ccccc2OC)s1 | 0.551 |
| Cc1cc(C)nc(CC(N)=O)n1 | 0.0367 |
| Cn1c(OCc2ccc3c(c2)OCO3)nc2c1c(=O)n(Cc1cccc(Cl)c1)c(=O)n2C | -15.5 |
| COc1ccc(NC(=O)Nc2cccc(C(=O)N3CCOCC3)c2)cc1OC | 3.36 |

| Structure (SMILES) | activity change, negative = inhibition [%] |
| --- | --- |
| COc1ccccc1N(O)C1CC(=O)N(c2ccc(Br)cc2)C1=O (stereo not given) | -7.13 |
| COC(=O)c1cc(Br)c(=O)n(Cc2cccnc2)c1 | 2.36 |
| CC1(C)Cc2[nH]c(=S)c(C#N)cc2CO1 | 8.31 |
| CC1(C)Cc2c(sc3[nH]c(=S)n(Cc4ccco4)c(=O)c23)CO1 | -2.74 |
| Cc1cc(=O)oc(C)c1C(=O)NCCC1=CCCCC1 | 12.2 |
| CC(=O)NCCCCCCNC(C)=O | 10.3 |
| N#Cc1cccc(-n2c(-c3ccccc3)nnc2-c2ccccc2)c1C#N | 4.78 |
| CN(C)c1nc2sc3c(c2c(=O)n1C)CC(C)(C)OC3 | -6.89 |
| COc1cccc(Cn2c(OCC3CCCO3)nc3c2c(=O)n(C)c(=O)n3C)c1 (stereo not given) | -4.44 |
| CC1(C)Cc2c(sc3ncn4nc(-c5ccco5)nc4c23)CO1 | -5.24 |
| CCOC(=O)C1=C(C(C)=O)C(c2cccnc2)C(C#N)=C(N)O1 (stereo not given) | 29.3 |
| Nc1nnnn1CC(=O)OCc1cccc(Br)c1 | -12.9 |
| CN(C)c1cccc2c(S(=O)(=O)N3CCOCC3)cccc12 | -2.48 |
| COC(=O)C(C)Sc1nc2c(c(=O)n(C)c(=O)n2C)n1CCC(C)C (stereo not given) | -4.73 |
| NS(=O)(=O)c1cc2c(cc1Cl)NC(C1C[C@H]3C=C[C@@H]1C3)NS2(=O)=O (stereo not given in full) | 4.88 |
| CC(C(=O)NC(=O)NCc1ccccc1)N1C(=O)c2ccccc2C1=O (stereo not given) | -0.38 |
| Cc1ccc(C(=O)C2=C(O)C(=O)N(c3ncccn3)C2c2cccc(Cl)c2)o1 (stereo not given) | -1.15 |
| CC(C)CC(=O)Nc1ncnc2c1C(=O)CC(C)(C)C2 | 1.69 |
| CCCCc1nc2sc3c(c2c(=O)[nH]1)CCC3 | -16.9 |
| Cc1cc(C)n(CC(=O)c2ccccc2)c(=O)c1C#N | 17.1 |

Assay: NFAT Signaling Pathway (AID 444);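 note: carbachol stimulus at about its EC50 of 1 µM final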
Conditions: Jurkat NFAT-bla M1, carbachol, beta-lactamase ratio, 5 h; at 17.2 µM (top of the series) unless noted
Procedure, shortened: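 Jurkat cells with NFAT-driven β-lactamase reporter and co-expressed M1 receptor, stimulated with carbachol (final 1 uM, ~EC50), compound titration, 5 h at 37 °C. CCF4 loaded 1 h at RT; 460/530 nm ratio gave %activity and AC50.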

| Structure (SMILES) | activity change, negative = inhibition [%] |
| --- | --- |
| Cc1c(Cl)c(C(F)(F)F)nn1CC(=O)N1CCSCC1 | 0.195 |
| CCOC(=O)c1c(C)[nH]c(/C(C)=N/O)c1C | 3.09 |
| O=c1c(C=NCCCn2ccnc2)c(-c2ccccc2)[nH]n1-c1nc2ccccc2s1 | -18.1 |
| O=C(C1=C(O)C(=O)N(CCN2CCOCC2)C1c1cccnc1)c1cc2ccccc2o1 (stereo not given) | -4.55 |
| CCCc1cc(=O)oc2c(C)c(O)c(CN3CCCCC3)cc12 | 19.5 |
| CCOC(=O)CC(=O)CSc1nc(N)c(C#N)c(-c2ccc(F)cc2)c1C#N | 7.66 |
| COC(=O)CSc1ncnc2c1sc1nc(-c3ccco3)c3c(c12)CC(C)(C)OC3 | -26.7 |
| Cc1cccn2c(=O)c3cc(C#N)c(=N)n(Cc4ccncc4)c3nc12 | -26.5 |
| CCC(NC(=O)Nn1cnnc1)(C(F)(F)F)C(F)(F)F | -0.332 |
| CCN(CC)CCN1C(=O)C(=O)/C(=C(/O)c2c(C)[nH]c(C(=O)OC)c2C)C1c1cccc(OC)c1 (stereo not given) | 3.77 |
| Cc1nc(SCC(=O)Nc2ccc3c(c2)OCO3)c(C#N)c2c1CCCC2 | -1.28 |
| COC(=O)C(NC(C)=O)(Nc1ccccc1)C(=O)OC | -1.66 |
| O=c1c(F)cn(C2CCCO2)c(=O)n1Cc1ccccc1Cl (stereo not given) | -19.1 |
| CCCCOc1ccc(CN(C)c2ncnc(N)n2)cc1 | -11.6 |
| CN1C(=O)c2c(sc3c2CCCC3)NC1c1ccccc1O (stereo not given) | -10.9 |
| COC(=O)C(NC(=O)c1ccco1)(Nc1ccc(Br)cn1)C(F)(F)F (stereo not given) | -10.8 |
| CCCc1nnc(NC(=O)Nc2ccccc2OC)s1 | 25 |
| Cc1cc(C)nc(CC(N)=O)n1 | 4.47 |
| Cn1c(OCc2ccc3c(c2)OCO3)nc2c1c(=O)n(Cc1cccc(Cl)c1)c(=O)n2C | 1.55 |
| COc1ccc(NC(=O)Nc2cccc(C(=O)N3CCOCC3)c2)cc1OC | -1.43 |

| Structure (SMILES) | activity change, negative = inhibition [%] |
| --- | --- |
| COc1ccccc1N(O)C1CC(=O)N(c2ccc(Br)cc2)C1=O (stereo not given) | -6.72 |
| COC(=O)c1cc(Br)c(=O)n(Cc2cccnc2)c1 | 10.7 |
| CC1(C)Cc2[nH]c(=S)c(C#N)cc2CO1 | -8.3 |
| CC1(C)Cc2c(sc3[nH]c(=S)n(Cc4ccco4)c(=O)c23)CO1 | -5.17 |
| Cc1cc(=O)oc(C)c1C(=O)NCCC1=CCCCC1 | -27.5 |
| CC(=O)NCCCCCCNC(C)=O | -0.404 |
| N#Cc1cccc(-n2c(-c3ccccc3)nnc2-c2ccccc2)c1C#N | 5.67 |
| CN(C)c1nc2sc3c(c2c(=O)n1C)CC(C)(C)OC3 | -2.36 |
| COc1cccc(Cn2c(OCC3CCCO3)nc3c2c(=O)n(C)c(=O)n3C)c1 (stereo not given) | -8.17 |
| CC1(C)Cc2c(sc3ncn4nc(-c5ccco5)nc4c23)CO1 | 8.04 |
| CCOC(=O)C1=C(C(C)=O)C(c2cccnc2)C(C#N)=C(N)O1 (stereo not given) | -19 |
| Nc1nnnn1CC(=O)OCc1cccc(Br)c1 | 14.6 |
| CN(C)c1cccc2c(S(=O)(=O)N3CCOCC3)cccc12 | -4.98 |
| COC(=O)C(C)Sc1nc2c(c(=O)n(C)c(=O)n2C)n1CCC(C)C (stereo not given) | 7.85 |
| NS(=O)(=O)c1cc2c(cc1Cl)NC(C1C[C@H]3C=C[C@@H]1C3)NS2(=O)=O (stereo not given in full) | -20.1 |
| CC(C(=O)NC(=O)NCc1ccccc1)N1C(=O)c2ccccc2C1=O (stereo not given) | -0.399 |
| Cc1ccc(C(=O)C2=C(O)C(=O)N(c3ncccn3)C2c2cccc(Cl)c2)o1 (stereo not given) | 24.9 |
| CC(C)CC(=O)Nc1ncnc2c1C(=O)CC(C)(C)C2 | -2.65 |
| CCCCc1nc2sc3c(c2c(=O)[nH]1)CCC3 | -7.93 |
| Cc1cc(C)n(CC(=O)c2ccccc2)c(=O)c1C#N | -3.95 |
